According to PubChem BioAssay AID624330 (Southern Research Specialized Biocontainment Screening …, 2012):
The campaign covered roughly 340,000 compounds. About 2,100 (0.62%) were called active.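 Rule for the calls: active = first-screen hits whose inhibition reached a set limit at any dose in the follow-up dose series; inconclusive = inhibition above the set first-screen limit but never retested; inactive = the rest.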 Only a sample is shown. Measured potencies and affinities stand elsewhere.

biological target: Rac GTPase-activating protein 1 (Homo sapiens) (UniProt Q9H0H5); assay: MgcRacGAP GTPase-activating activity inhibitors, confirmation, biochemical, ADP Hunter fluorescence, primary and confirmatory (AID 624330); details: MgcRacGAP-stimulated Rac1 GTP hydrolysis, at 30 µM, hits give high values, GST-tagged Rac1 F28L mutant substrate;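 note: fluorescence reports GDP produced by GAP-driven GTP hydrolysis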
Sequence (Q9H0H5 whole entry, looked up): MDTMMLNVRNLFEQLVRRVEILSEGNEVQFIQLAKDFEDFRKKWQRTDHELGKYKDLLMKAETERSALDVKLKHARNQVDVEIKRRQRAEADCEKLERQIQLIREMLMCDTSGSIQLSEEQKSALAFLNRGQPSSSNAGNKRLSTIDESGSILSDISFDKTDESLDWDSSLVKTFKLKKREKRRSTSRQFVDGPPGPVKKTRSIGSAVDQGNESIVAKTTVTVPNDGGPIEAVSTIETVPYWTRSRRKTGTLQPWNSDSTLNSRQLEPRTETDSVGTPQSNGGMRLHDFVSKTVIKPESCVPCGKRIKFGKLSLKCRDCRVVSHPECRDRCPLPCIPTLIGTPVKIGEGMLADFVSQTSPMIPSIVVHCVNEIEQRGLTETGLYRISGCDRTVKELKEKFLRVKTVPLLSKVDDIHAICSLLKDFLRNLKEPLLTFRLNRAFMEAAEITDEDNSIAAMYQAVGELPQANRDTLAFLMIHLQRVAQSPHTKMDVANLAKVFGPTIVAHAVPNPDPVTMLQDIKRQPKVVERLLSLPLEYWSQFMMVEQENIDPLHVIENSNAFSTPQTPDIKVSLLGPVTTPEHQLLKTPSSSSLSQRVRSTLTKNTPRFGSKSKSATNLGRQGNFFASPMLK

inhibition, inactive:
O=[N+]([O-])c1cccc(-c2ccc(C(=S)N3CCN(c4ccc(F)cc4)CC3)o2)c1 5.79%
CN(C)c1ccc2nsnc2c1[N+](=O)[O-] 7.42%
Cc1ccc2nsnc2c1NC(=O)c1ccc([N+](=O)[O-])cc1 14.4%
Cc1ccc(-c2cn3c(n2)SCC3)cc1 14.4%
Brc1ccc(-c2cn3c(n2)SCC3)cc1 15.1%
CCCCNc1c(-c2ccc(SC3CCCCC3)c(OC)c2)nc2ccc(C)cn12 2.06%
O=C(Nc1ncccn1)C1c2ccccc2Oc2ccccc21 2.37%
COC(=O)c1ccc(Oc2ccc3nnc(C)n3n2)cc1 -0.14%
COc1ccc2nnc(-c3ccccc3)n2n1 10.9%
CC(=O)Nc1ccc2sc(NC(=O)CN3CCOCC3)nc2c1 7.43%
CCCCc1cc(=O)oc2cc(OCC(=O)Nc3ccccn3)ccc12 11.4%
Fc1ccc(-c2nnc3ccccn23)cc1 0.86%
c1ccn2c(Cc3nnc4ccccn34)nnc2c1 3.25%
Cc1ccn2c(C(C)O)nnc2c1 (stereo unspecified) 11.7%
CSc1nc(=O)n2cccc(C)c2n1 0.29%
Cc1ccn2c(=O)cc(C)nc2c1 -1.02%
Cc1cccn2c(N)c(-c3ccccc3)nc12 7.39%
O=C(CCC(=O)N1CCOCC1)NCCc1ccccc1 0.87%
CCN(CC(=O)Nc1ccc(NC(C)=O)cc1)C(=O)c1ccc2c(c1)S(=O)(=O)N=C1CCCCCN12 1.15%
CCOc1ccccc1NC(=S)N1CCCCCC1 5.32%
CCCCN1C(=O)/C(=C(/C#N)C(N)=O)c2ccccc21 10.6%
CCOC(=O)/C(C#N)=C1/C=CN(Cc2ccccc2)C=N1 6.15%
CCOC(=O)/C(C#N)=C1/C=Cc2ccccc2N1CC 12.8%
CCOC(=O)C(C#N)=C1CCN(Cc2ccccc2)CC1 11.1%
Cc1ccc(C(=O)NC(NCc2ccco2)C(Cl)(Cl)Cl)cc1 (stereo unspecified) 2.01%
O=C(NCCCN1CCCC1)c1ccc2c(c1)N(Cc1ccccc1)CCS2 -3.35%
O=C(COC(=O)CCc1c[nH]c2ccccc12)NCc1ccccc1 4.56%
COCCNC(=S)N(Cc1cc2cc(C)ccc2n2nnnc12)C1CCCC1 1.01%
COc1ccc(C(=O)NC(=S)N(C)Cc2ccccc2)cc1Br 3.69%
Cc1nc2scc(C)n2c(=O)c1S(=O)(=O)N1CCN(c2ccc(F)cc2)CC1 5.64%
Cc1nc2scc(C)n2c(=O)c1S(=O)(=O)N1CCN(c2ccccc2)CC1 1.78%
O=CN(/C=C1\Sc2ccccc2C1=O)Cc1ccccc1 10%
Cc1sc2ncnc(N/N=C/c3cccc(O)c3)c2c1C 20.2%
Cc1ccc(Nc2ncnc3sc(C)c(C)c23)cc1 18.3%
COc1ccc(/C=N/Nc2ncnc3sc(C)c(C)c23)cc1 11.8%
Cc1sc2ncnc(Nc3ccccc3)c2c1C 4.64%
COCCOc1cc(NC(=O)CS(=O)(=O)CC(=O)N(C)C)c(Cl)cc1Cl -10.1%
O=C(Nc1cccc(Cl)c1)C1C2C=CC3(O2)C1C(=O)N(CCN1CCCCC1)C3C(=O)NC1CCCCC1 (stereo unspecified) 4.26%
CCN(CC)C(=O)CN(c1ccc(C)cc1)S(=O)(=O)c1ccc(SC)cc1 3.34%
COc1ccc(C2CC(=O)Nc3ccccc3S2(=O)=O)cc1OC (stereo unspecified) 11.4%
O=C(Nc1cccc(C(=O)Nc2ccccc2F)c1)c1ccccc1 -9.87%
CN(C)c1ccc(/C=C/c2ccncc2)cc1 16.4%
CN(C)c1ccc(/C=C/C(=O)c2cccnc2)cc1 10.2%
O=C(CSc1ccc2nnc(-c3cccnc3)n2n1)Nc1ccccc1C(F)(F)F 6.49%
OCC(CO)(CO)N=Cc1cc(Br)ccc1O 8.85%
Oc1cccc(C=Nc2cccc3ccccc23)c1O -2.71%
Oc1ccc(Cl)cc1/C=N/c1nccs1 3.22%
Cc1cccc(C=Nc2ccc3c(c2)oc2ccccc23)c1O 25.6%
CCN(CC)c1ccc(N=Cc2cc(Br)ccc2O)cc1 10.9%
Oc1ccc(Cl)cc1C=Nc1ccccc1Br 4.11%
COc1ccccc1-c1nnc(SCC(=O)Nc2ccc(S(N)(=O)=O)cc2)n1C 7.69%
C[C@H](CO)N1C[C@H](C)[C@H](CN(C)C(=O)Nc2ccc(C(C)(C)C)cc2)OCc2cnnn2CCCC1=O -5.61%
COc1ccc(OC)c(S(=O)(=O)NCC(=O)NC2CCCc3ccccc32)c1 (stereo unspecified) 6.06%
O=C(Nc1ccc2c(c1)OCO2)C1CCCN1C(=O)OCc1ccccc1 (stereo unspecified) 6.44%
C=CCN(CC=C)CCOc1ccc(OC(C)C)cc1 26.4%
COc1ccc2c(c1)c(C(=O)N/N=C/c1ccc(OC)c(OC)c1)c(C)n2C -2.93%
COc1ccc2nc(C)cc(SCC(=O)N/N=C/c3ccccc3)c2c1 5.43%
COc1ccc2c(c1)c(C(=O)N/N=C/c1cccc(O)c1)c(C)n2C 16.9%
COc1ccc2nc(C)cc(SCC(=O)N/N=C/c3ccc(O)cc3O)c2c1 17.7%
CC(=O)Nc1c2c(nn1-c1ccc(Cl)cc1)CSC2 2.25%
O=C(CCc1ccccc1)NNC(=O)COc1ccccc1 11.8%
Cc1ccc2ccc(C(Nc3cccc(C(F)(F)F)c3)c3cccnc3)c(O)c2n1 (stereo unspecified) 10.8%
COc1cc(CCC(=O)OCC(=O)N(CCC#N)c2ccccc2)cc(OC)c1OC 7.7%
COc1cccc(CNCCO)c1OCc1ccccc1Cl 9.99%
Cc1ccc(NCc2ccccc2OCc2ccccc2F)cc1 11.5%
COc1cccc(CNc2ccc3[nH]c(=O)[nH]c3c2)c1OCc1ccc(F)cc1 26.2%
COc1cc(CNc2ccc3[nH]c(=O)[nH]c3c2)ccc1OCc1ccc(C)cc1 16.9%
COc1cc(CNc2ncn[nH]2)ccc1OCc1cccc(C)c1 8.87%
CCOc1cc(CNC)ccc1OCC(=O)NC(C)(C)C 2.12%
Oc1ccc(NCc2ccccc2OCc2ccccc2)cc1 11.9%
CCOc1cc(CNc2ncn[nH]2)ccc1OCC(=O)NC(C)(C)C 1.46%
COc1ccc(C(=O)Nc2ccncc2)c(OC)c1 13.1%
Cn1cc(C(=O)C(=O)NC2CCCCC2)c2ccccc21 10%
COc1ccc(C(CNC(=O)c2ccc(NS(=O)(=O)c3ccc(F)cc3)cc2)N2CCOCC2)cc1 (stereo unspecified) 4.8%
CN(CC(=O)Nc1ccc(F)c(F)c1F)C(=O)CN1C(=O)NC2(CCCC2)C1=O 9.6%
CCOC(=O)c1cc2ccc3ccccc3c2oc1=O 8.31%
Cc1ccc2c(c1)nnn2C1CCN(CC(=O)NNC(=O)c2ccco2)CC1 0.28%
CCOc1cccc(CNc2ccc(O)cc2)c1OCc1ccccc1Cl 29.3%
CCOc1cccc(CNc2ccc(O)cc2)c1OCc1ccc(Cl)cc1 19.5%
CCCCCCN1C[C@@H](O)[C@H](n2cc(-c3ccc(F)cc3)nn2)C[C@@H]1c1ccc(C)cc1 6.07%
CNCc1c(OCc2ccccc2F)ccc2ccccc12 -6.3%
O=C1CNC(=O)/C(=C/c2cccs2)N1 0.05%
O=C1/C(=C\c2ccco2)NC(=S)N1c1ccccc1 21.9%
O=C1/C(=C\c2ccco2)CCC/C1=C\c1ccco1 38.4%
O=C1NC(=O)/C(=C/c2ccco2)N1 11%
O=C1C(=Cc2cccs2)C(=O)c2ccccc21 4.2%
O=C1/C(=C\c2ccco2)SC(=S)N1c1ccccc1 23.6%
O=C1CNC(=O)/C(=C/c2ccco2)N1 14.3%
O=C1/C(=C/c2ccco2)CCc2ccccc21 8.52%
O=C(NCc1cccc(Cl)c1)c1ccc(CS(=O)Cc2ccccc2Cl)o1 (stereo unspecified) -7.5%
C[C@@H]1CCCCO[C@H](CN(C)C(=O)Nc2ccc3c(c2)OCO3)[C@H](C)CN([C@@H](C)CO)C(=O)c2cc(NS(=O)(=O)c3ccc(Cl)cc3)ccc2O1 10.2%
O=C(CN1CCOc2ccccc21)NCc1ccccc1 -7.36%
O=C(N/N=C\c1ccccn1)C1COc2cc3ccccc3cc2O1 (stereo unspecified) 15.9%
CN1/C(=C/C2CC(=O)NC2=O)C(C)(C)c2ccccc21 (stereo unspecified) 6.09%
O=c1oc2c(CN3CCCCC3)c(O)ccc2c2c1CCCC2 -1.27%
COc1ccc(-c2noc(CCC(=O)NCCCN3CCC(C)CC3)n2)cc1 8.68%
O=C(COc1ccc(S(=O)(=O)N2CCCC2)cc1)N1CCN(c2ccccc2F)CC1 3.38%
CCN(Cc1ccncc1)C(=O)c1ccc2c(c1)S(=O)(=O)c1ccccc1C2=O -39.1%
CCS(=O)(=O)C1=NN2C(=N)/C(=C\c3ccc(OC(=O)c4ccco4)c(OC)c3)C(=O)N=C2S1 30.5%
CC1=CN2C(=N)/C(=C/c3ccco3)C(=O)N=C2S1 5.23%
CCOc1cc(/C=C2\C(=N)N3N=C(S(C)(=O)=O)SC3=NC2=O)ccc1OCCOc1cccc(OC)c1 12.1%
COc1cc(/C=C2/C(=N)N3C=CSC3=NC2=O)ccc1OCCCOc1cc(C)ccc1C 4.39%
C=CCOc1ccc(/C=C2\C(=N)N3N=C(S(=O)(=O)CC)SC3=NC2=O)cc1OC -6.72%
CCOc1cc(/C=C2\C(=N)N3N=C(S(=O)(=O)CC)SC3=NC2=O)ccc1OC(=O)c1ccco1 26.5%
CCC1=NN2C(=N)/C(=C\c3ccc(SCc4ccco4)o3)C(=O)N=C2S1 45.8%
CCCC1=NN2C(=N)/C(=C\c3ccc(SCc4ccco4)o3)C(=O)N=C2S1 60.1%
